Inconclusive results are not listed. The source made the active and inactive calls. Calls follow the shape of the dose curve; as a rule, active = well fitted curve in the direction sought with a large enough effect; inconclusive = small, poorly fitted or top-dose-only effect, or another doubt; inactive = no such curve, though single readings can be large; an effect the other way counts as inactive or inconclusive.
Key:
[1] = qHTS of pediatric cancer cell lines to identify multiple opportunities for drug repurposing: Confirmatory screen for NB1643 cells (AID 1347109); also: nearly all actives have a fitted effect of over 45% in size; also: potency is read from the fitted curve at half-maximal effect
Method in brief: (§1)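 Cells (500-1,000/well) rested 5 h, then received compounds for 48 h; metabolically active cells were measured by CellTiter-Glo luminescence. Final concentrations spanned up to 46 µM (MIPE, 11-point) or 0.59 nM-46 µM (NPC, 8-point) in primary screens, 11-point in follow-ups.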

[2] = qHTS of pediatric cancer cell lines to identify multiple opportunities for drug repurposing: Confirmatory screen for A673 cells (AID 1347110);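 also: cells exposed to compound for 48 h before the viability read; nearly all actives have a fitted effect of over 65% in size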; also: potency is read from the fitted curve at half-maximal effect
Method in brief: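 Cells plated at 500-1,000/well were treated five hours later with multi-point dilutions up to 46 µM final. After two days, CellTiter-Glo was added and luminescence read.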

[3] = qHTS of pediatric cancer cell lines to identify multiple opportunities for drug repurposing: Confirmatory screen for LAN-5 cells (AID 1347113); also: nearly all actives have a fitted effect of over 65% in size; also: potency is read from the fitted curve at half-maximal effect
Method in brief: as §1

[4] = qHTS of pediatric cancer cell lines to identify multiple opportunities for drug repurposing: Confirmatory screen for NB-EBc1 cells (AID 1347115);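 also: cells exposed to compound for 48 h before the viability read; nearly all actives have a fitted effect of over 45% in size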; also: potency is read from the fitted curve at half-maximal effect
Method in brief: as §1

[5] = qHTS of pediatric cancer cell lines to identify multiple opportunities for drug repurposing: Confirmatory screen for BT-37 cells (AID 1347117); also: nearly all actives have a fitted effect of over 55% in size; also: potency is read from the fitted curve at half-maximal effect
Method in brief: as §1

[6] = qHTS of pediatric cancer cell lines to identify multiple opportunities for drug repurposing: Confirmatory screen for MG 63 (6-TG R) cells (AID 1347119); also: nearly all actives have a fitted effect of over 55% in size; also: potency is read from the fitted curve at half-maximal effect
Method in brief: as §1

[7] = qHTS of pediatric cancer cell lines to identify multiple opportunities for drug repurposing: Confirmatory screen for control Hh wild type fibroblast cells (AID 1347121); also: nearly all actives have a fitted effect of over 70% in size; also: potency is read from the fitted curve at half-maximal effect
Method in brief: as §1

[8] = qHTS of pediatric cancer cell lines to identify multiple opportunities for drug repurposing: Confirmatory screen for U-2 OS cells (AID 1347122); also: nearly all actives have a fitted effect of over 65% in size; also: potency is read from the fitted curve at half-maximal effect
Method in brief: as §1

[9] = qHTS of pediatric cancer cell lines to identify multiple opportunities for drug repurposing: Confirmatory screen for Rh41 cells (AID 1347123);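 also: 48 h compound exposure; nearly all actives have a fitted effect of over 60% in size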; also: potency is read from the fitted curve at half-maximal effect
Method in brief: as §1

[10] = qHTS of pediatric cancer cell lines to identify multiple opportunities for drug repurposing: Confirmatory screen for Rh18 cells (AID 1347125); also: nearly all actives have a fitted effect of over 55% in size; also: potency is read from the fitted curve at half-maximal effect
Method in brief: as §1

[11] = qHTS of pediatric cancer cell lines to identify multiple opportunities for drug repurposing: Confirmatory screen for Saos-2 cells (AID 1347127); also: nearly all actives have a fitted effect of over 60% in size; also: potency is read from the fitted curve at half-maximal effect
Method in brief: as §1

[12] = qHTS of pediatric cancer cell lines to identify multiple opportunities for drug repurposing: Confirmatory screen for OHS-50 cells (AID 1347128);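 also: compound exposure lasted 48 h at 37 degrees C; nearly all actives have a fitted effect of over 55% in size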; also: potency is read from the fitted curve at half-maximal effect
Method in brief: as §1

[13] = qHTS of pediatric cancer cell lines to identify multiple opportunities for drug repurposing: Confirmatory screen for SK-N-SH cells (AID 1347129);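 also: cells exposed to compound for 48 h before viability read; nearly all actives have a fitted effect of over 60% in size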; also: potency is read from the fitted curve at half-maximal effect
Method in brief: as §1

[14] = qHTS of pediatric cancer cell lines to identify multiple opportunities for drug repurposing: Confirmatory screen for BT-12 cells (AID 1347112); also: potency is read from the fitted curve at half-maximal effect
Method in brief: as §1

[15] = qHTS of pediatric cancer cell lines to identify multiple opportunities for drug repurposing: Confirmatory screen for DAOY cells (AID 1347114); also: nearly all actives have a fitted effect of over 65% in size; also: potency is read from the fitted curve at half-maximal effect
Method in brief: (§2)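 Viability measured as metabolically active cells via CellTiter-Glo luminescence following 48 hours of compound exposure, 11-point dilutions in confirmatory testing. 500-1,000 cells/well plated 5 hours before dosing; controls were DMSO and 2.3 µM bortezomib.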

[16] = qHTS of pediatric cancer cell lines to identify multiple opportunities for drug repurposing: Confirmatory screen for SJ-GBM2 cells (AID 1347116); also: nearly all actives have a fitted effect of over 60% in size; also: potency is read from the fitted curve at half-maximal effect
Method in brief: as §2

[17] = qHTS of pediatric cancer cell lines to identify multiple opportunities for drug repurposing: Confirmatory screen for Rh30 cells (AID 1347126); also: nearly all actives have a fitted effect of over 55% in size
Method in brief: as §1

[18] = qHTS of pediatric cancer cell lines to identify multiple opportunities for drug repurposing: Confirmatory screen for TC32 cells (AID 1347118)
Method in brief: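 Measured quantity: luminescence from CellTiter-Glo, reflecting metabolically active TC32 cells following 48 h of compound. Curves came straight from multi-point titrations, with 8 or 11 points in primary and 11 in confirmatory screening.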

[19] = qHTS of pediatric cancer cell lines to identify multiple opportunities for drug repurposing: Confirmatory screen for SK-N-MC cells (AID 1347111);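 also: potency is read from the fitted curve at half-maximal effect; cells exposed to compound for 48 h before the readout; nearly all actives have a fitted effect of over 70% in size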
Method in brief: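 Seed 500-1,000 cells/well; rest 5 h at 37 degrees C. Pin-transfer compounds, 11-point titration. Incubate 48 h. Add CellTiter-Glo, 15 min RT, read luminescence.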

Measured: Potency

C[C@@]1(C(=O)Nc2ccc(F)nc2)CCCN1c1nc(Nc2cc(C3CC3)[nH]n2)c2cccn2n1
active: [1] 293 nM | [2] 465 nM | [3] 147 nM | [4] 1470 nM | [5] 2930 nM | [6] 104 nM | [7] 14700 nM | [8] 1650 nM | [9] 208 nM | [10] 7370 nM | [11] 1850 nM | [12] 5220 nM | [13] 1660 nM

C[C@@H]1C[C@H]2[C@@H]3CCC4=CC(=O)C=C[C@]4(C)[C@@]3(F)[C@@H](O)C[C@]2(C)[C@@]1(O)C(=O)CO
inactive: [1] | [2] | [14] | [3] | [15] | [4] | [5] | [6] | [7] | [8] | [9] | [11] | [12] | [13]

CCCCn1c(=O)n(Cc2ccccc2F)c(=O)c2[nH]c(Cc3ccc(NC(C)=O)cc3)nc21
active: [16] 11700 nM
inactive: [1] | [14] | [3] | [4] | [5] | [6] | [7] | [10] | [11] | [12] | [13]

COc1cc2c(cc1OC)[C@@H]1Cc3ccc(OC)c(OC)c3CN1CC2
inactive: [2] | [7] | [8] | [13]

N#CC(=C1Nc2ccccc2S1)c1ccnc(OCc2ccc(CN3CCOCC3)cc2)n1
inactive: [3] | [4] | [6] | [7] | [8] | [9] | [10] | [17] | [13]

CC(C)C[C@H](NC(=O)c1cc2ccccc2s1)C(=O)N1CCN(C(=O)[C@H](CO)NS(=O)(=O)c2ccc(Cl)cc2Cl)CC1
inactive: [16] | [7] | [10]
active: [14] 3.7 nM | [3] 23300 nM | [5] 13100 nM | [8] 29.3 nM | [9] 18500 nM

CN(C)CCN(C)C(=O)c1ccc(NC(=O)Nc2ccc(-c3nc(N4CCOCC4)c4ccn(CC(F)(F)F)c4n3)cc2)cc1
active: [2] 293 nM | [14] 18500 nM | [3] 414 nM | [15] 20800 nM | [6] 329 nM | [8] 3690 nM | [9] 208 nM | [10] 3290 nM | [13] 4690 nM
inactive: [4]

CC[C@H](NC(=O)[C@H](C)NC)C(=O)N1C[C@@H](O)C[C@H]1Cc1c(-c2[nH]c3cc(F)ccc3c2C[C@H]2C[C@H](O)CN2C(=O)[C@H](CC)NC(=O)[C@H](C)NC)[nH]c2cc(F)ccc12
inactive: [4] | [7] | [13]
active: [2] 7370 nM | [14] 18500 nM | [15] 5220 nM | [18] 2930 nM | [11] 5220 nM

O=C(c1ccc(F)c(F)c1Nc1ccc(I)cc1F)N1CC(O)([C@H]2CCCCN2)C1
active: [2] 26100 nM | [8] 2610 nM | [9] 14700 nM
inactive: [4] | [16] | [7]

COc1cc2nccc(Oc3ccc(NC(=O)Nc4cc(C)on4)c(Cl)c3)c2cc1OC
inactive: [3] | [7]
active: [2] 18500 nM | [19] 16500 nM | [13] 9350 nM

FC(F)(F)c1ccc(C=Cc2nc(COc3ccc(CCCCn4ccnn4)cc3)co2)cc1
inactive: [16] | [10] | [12] | [13]
active: [19] 1170 nM | [15] 261 nM | [4] 369 nM | [6] 261 nM | [7] 369 nM | [8] 261 nM

CON(C)C(=O)N1N=C(c2cc(F)ccc2F)S[C@]1(CCCN)c1ccccc1
inactive: [7]
active: [2] 10.4 nM | [19] 9.3 nM | [5] 7.4 nM | [18] 11.7 nM | [6] 20.8 nM | [8] 46.5 nM | [9] 18.5 nM | [11] 5.9 nM | [12] 5.2 nM

Nc1ccn([C@@H]2O[C@H](CO)[C@@H](O)[C@H]2O)c(=O)n1
active: [2] 657 nM | [19] 2610 nM | [4] 3290 nM | [5] 329 nM
inactive: [15] | [6] | [7] | [8] | [10]

CN(C(Cc1ccc(OS(=O)(=O)c2cccc3cnccc23)cc1)C(=O)N1CCN(c2ccccc2)CC1)S(=O)(=O)c1cccc2cnccc12 (stereo not given)
active: [19] 2930 nM | [9] 5220 nM | [12] 5220 nM
inactive: [2] | [15] | [7] | [13]
